Here are results for one compound from ChEMBL document CHEMBL1961873, “Compounds: GSK PKIS; Assays: Nanosyn kinase panel” (2012).

For orientation: inhibition means the drop in the measured response relative to a control, in per cent.

Assay [1] deals with Sphingosine kinase 1 (Homo sapiens) (UniProt Q9NYA1). The note with it: at 1 µM.
The target in assay [2] is T1, Sphingosine kinase 2 (Homo sapiens) (UniProt Q9NRA0).
T1 sequence (whole entry): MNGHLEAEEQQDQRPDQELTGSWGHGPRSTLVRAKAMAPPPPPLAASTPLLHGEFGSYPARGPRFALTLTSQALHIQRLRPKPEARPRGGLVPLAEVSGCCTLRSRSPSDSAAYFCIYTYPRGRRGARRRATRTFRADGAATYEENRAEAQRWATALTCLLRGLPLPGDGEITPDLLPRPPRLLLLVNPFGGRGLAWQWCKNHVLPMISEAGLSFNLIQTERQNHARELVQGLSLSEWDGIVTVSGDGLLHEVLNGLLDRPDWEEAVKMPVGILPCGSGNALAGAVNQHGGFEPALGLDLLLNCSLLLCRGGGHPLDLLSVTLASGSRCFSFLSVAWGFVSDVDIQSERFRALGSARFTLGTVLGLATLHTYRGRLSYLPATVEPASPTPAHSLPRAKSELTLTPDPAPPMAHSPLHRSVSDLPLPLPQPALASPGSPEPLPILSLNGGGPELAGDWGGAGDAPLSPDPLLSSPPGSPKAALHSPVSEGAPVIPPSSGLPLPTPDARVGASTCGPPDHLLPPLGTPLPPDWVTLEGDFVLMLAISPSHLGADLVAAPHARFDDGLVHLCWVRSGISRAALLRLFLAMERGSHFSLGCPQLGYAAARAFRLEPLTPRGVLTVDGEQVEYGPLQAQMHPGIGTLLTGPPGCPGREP
The note with it: at 0.1 µM.

The target in assay [3] is T1, Sphingosine kinase 2 (Homo sapiens). The note with it: at 1 µM.
Assay [4] has as its target Casein kinase II subunit alpha (Homo sapiens) (UniProt P68400). The note with it: at 0.1 µM.
For assay [5] the target is unchanged. The settings on record: at 1 µM.
In assay [6] the target is T2, Inhibitor of nuclear factor kappa-B kinase subunit alpha (Homo sapiens) (UniProt O15111).
T2 sequence (whole entry): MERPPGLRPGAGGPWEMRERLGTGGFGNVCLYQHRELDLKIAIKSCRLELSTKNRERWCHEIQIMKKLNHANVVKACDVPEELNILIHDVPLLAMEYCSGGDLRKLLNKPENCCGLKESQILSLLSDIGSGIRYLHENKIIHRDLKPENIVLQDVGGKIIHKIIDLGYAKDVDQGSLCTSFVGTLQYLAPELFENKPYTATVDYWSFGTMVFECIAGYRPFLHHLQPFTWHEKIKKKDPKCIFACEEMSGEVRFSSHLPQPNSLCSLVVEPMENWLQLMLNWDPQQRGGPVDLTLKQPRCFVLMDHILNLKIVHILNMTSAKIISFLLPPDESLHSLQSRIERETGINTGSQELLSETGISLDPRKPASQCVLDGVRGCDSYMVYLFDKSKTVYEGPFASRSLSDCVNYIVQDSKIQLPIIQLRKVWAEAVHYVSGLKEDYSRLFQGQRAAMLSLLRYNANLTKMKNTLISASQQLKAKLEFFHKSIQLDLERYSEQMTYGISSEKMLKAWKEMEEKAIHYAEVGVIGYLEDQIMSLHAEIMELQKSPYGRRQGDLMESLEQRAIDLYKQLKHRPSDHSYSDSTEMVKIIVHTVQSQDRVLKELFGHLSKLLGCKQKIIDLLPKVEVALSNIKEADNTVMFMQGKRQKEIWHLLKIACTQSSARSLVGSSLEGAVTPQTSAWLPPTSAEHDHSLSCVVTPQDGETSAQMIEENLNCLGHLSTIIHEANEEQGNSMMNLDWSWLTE
The note with it: at 0.1 µM.

In assay [7] the target is T2, Inhibitor of nuclear factor kappa-B kinase subunit alpha (Homo sapiens). The settings on record: at 1 µM.
Assay [8] concerns the target T3, Inhibitor of nuclear factor kappa-B kinase subunit beta (Homo sapiens) (UniProt O14920).
T3 sequence (whole entry): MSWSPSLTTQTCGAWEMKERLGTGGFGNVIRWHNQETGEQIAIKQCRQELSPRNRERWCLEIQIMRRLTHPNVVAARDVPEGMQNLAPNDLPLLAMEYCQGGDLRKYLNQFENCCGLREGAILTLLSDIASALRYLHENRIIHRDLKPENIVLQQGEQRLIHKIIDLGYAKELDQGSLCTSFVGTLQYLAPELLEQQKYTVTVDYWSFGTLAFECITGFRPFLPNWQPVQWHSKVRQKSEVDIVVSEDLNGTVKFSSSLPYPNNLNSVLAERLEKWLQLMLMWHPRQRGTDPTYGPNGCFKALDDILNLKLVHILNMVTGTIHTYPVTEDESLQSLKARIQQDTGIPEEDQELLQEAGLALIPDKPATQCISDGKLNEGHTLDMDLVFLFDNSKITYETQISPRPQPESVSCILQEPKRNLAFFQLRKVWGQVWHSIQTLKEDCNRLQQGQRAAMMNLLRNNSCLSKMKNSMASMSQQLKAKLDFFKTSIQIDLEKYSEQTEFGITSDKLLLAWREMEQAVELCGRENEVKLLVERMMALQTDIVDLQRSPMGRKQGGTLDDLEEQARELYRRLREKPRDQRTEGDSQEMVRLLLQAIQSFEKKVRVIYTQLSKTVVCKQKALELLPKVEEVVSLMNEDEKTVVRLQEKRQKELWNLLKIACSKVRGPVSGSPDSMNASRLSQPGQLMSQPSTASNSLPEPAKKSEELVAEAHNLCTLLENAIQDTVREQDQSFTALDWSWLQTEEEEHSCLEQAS
The settings on record: at 0.1 µM.

The target in assay [9] is T3, Inhibitor of nuclear factor kappa-B kinase subunit beta (Homo sapiens). The note with it: at 1 µM.
The target of assay [10] is T4, Inhibitor of nuclear factor kappa-B kinase subunit epsilon (Homo sapiens) (UniProt Q14164).
T4 sequence (whole entry): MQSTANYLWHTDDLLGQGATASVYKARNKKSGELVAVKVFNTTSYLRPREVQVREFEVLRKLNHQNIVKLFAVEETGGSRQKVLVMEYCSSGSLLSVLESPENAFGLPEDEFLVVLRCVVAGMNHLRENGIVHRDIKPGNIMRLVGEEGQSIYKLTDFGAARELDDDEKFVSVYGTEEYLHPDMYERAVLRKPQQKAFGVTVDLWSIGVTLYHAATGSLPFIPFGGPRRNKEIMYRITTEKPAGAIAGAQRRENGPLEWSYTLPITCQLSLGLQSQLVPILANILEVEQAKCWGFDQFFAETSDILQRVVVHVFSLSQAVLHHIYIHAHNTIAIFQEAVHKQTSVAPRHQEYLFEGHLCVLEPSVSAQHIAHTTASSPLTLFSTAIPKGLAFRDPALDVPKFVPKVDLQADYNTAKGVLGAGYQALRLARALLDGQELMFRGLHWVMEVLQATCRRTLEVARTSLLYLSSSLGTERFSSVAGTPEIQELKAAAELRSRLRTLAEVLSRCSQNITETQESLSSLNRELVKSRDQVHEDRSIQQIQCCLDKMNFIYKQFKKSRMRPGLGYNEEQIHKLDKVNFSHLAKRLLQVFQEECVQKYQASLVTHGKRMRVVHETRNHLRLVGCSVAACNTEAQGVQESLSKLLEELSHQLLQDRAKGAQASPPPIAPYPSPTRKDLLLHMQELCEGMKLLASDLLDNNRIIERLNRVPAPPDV
The note with it: at 0.1 µM.

In assay [11] the target is T4, Inhibitor of nuclear factor kappa-B kinase subunit epsilon (Homo sapiens). The settings on record: at 1 µM.
Assay [12] has as its target T5, Serine/threonine-protein kinase Nek1 (Homo sapiens) (UniProt Q96PY6).
T5 sequence (whole entry): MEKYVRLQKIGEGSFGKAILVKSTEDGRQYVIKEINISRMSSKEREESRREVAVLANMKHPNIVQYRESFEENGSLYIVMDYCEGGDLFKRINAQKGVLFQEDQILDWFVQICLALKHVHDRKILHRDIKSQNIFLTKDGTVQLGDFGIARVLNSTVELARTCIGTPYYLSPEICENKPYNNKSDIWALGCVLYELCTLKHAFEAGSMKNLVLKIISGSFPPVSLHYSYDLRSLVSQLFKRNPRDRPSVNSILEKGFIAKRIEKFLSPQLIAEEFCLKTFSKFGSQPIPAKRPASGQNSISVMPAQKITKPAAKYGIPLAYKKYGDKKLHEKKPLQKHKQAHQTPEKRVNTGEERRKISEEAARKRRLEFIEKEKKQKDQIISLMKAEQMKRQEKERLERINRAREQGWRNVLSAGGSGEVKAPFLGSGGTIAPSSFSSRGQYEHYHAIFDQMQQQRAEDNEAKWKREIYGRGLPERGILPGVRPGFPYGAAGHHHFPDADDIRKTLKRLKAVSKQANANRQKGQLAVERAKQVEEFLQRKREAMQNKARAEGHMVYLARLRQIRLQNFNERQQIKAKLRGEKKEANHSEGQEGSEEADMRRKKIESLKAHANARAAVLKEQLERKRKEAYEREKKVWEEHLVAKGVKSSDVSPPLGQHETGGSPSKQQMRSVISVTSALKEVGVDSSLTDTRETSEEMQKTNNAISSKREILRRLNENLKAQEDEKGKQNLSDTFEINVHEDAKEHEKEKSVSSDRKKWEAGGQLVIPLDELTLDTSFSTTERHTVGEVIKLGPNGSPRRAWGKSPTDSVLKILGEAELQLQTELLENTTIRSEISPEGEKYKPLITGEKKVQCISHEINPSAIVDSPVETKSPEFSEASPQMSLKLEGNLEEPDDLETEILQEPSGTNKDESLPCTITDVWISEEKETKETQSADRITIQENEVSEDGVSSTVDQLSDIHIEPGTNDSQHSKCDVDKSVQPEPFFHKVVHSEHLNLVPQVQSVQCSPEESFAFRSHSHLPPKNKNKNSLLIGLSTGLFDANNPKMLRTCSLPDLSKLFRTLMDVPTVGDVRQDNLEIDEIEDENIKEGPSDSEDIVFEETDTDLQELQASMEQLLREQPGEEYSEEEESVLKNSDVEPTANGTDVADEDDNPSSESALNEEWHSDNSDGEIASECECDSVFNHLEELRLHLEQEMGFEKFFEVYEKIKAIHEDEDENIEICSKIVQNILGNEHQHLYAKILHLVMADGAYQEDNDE
The note with it: at 0.1 µM.

Assay [13] has as its target T5, Serine/threonine-protein kinase Nek1 (Homo sapiens). The settings on record: at 1 µM.
Assay [14] has as its target T6, Serine/threonine-protein kinase Nek2 (Homo sapiens) (UniProt P51955).
T6 sequence (whole entry): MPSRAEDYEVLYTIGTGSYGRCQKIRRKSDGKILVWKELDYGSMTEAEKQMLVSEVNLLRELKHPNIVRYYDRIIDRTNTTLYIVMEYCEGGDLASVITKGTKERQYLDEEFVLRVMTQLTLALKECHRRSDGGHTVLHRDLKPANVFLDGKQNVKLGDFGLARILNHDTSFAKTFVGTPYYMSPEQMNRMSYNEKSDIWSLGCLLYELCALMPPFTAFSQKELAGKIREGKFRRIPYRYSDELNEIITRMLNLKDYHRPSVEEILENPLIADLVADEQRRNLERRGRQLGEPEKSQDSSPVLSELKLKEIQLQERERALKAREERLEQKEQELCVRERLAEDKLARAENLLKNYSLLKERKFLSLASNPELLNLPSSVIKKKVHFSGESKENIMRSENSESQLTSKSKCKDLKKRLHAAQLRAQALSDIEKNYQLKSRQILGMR
The note with it: at 0.1 µM.

Assay [15] deals with T6, Serine/threonine-protein kinase Nek2 (Homo sapiens). The note with it: at 1 µM.
Assay [16] deals with Serine/threonine-protein kinase Nek6 (Homo sapiens) (UniProt Q9HC98). The note with it: at 0.1 µM.
Serine/threonine-protein kinase Nek6 (Homo sapiens), sequence (Q9HC98 whole entry): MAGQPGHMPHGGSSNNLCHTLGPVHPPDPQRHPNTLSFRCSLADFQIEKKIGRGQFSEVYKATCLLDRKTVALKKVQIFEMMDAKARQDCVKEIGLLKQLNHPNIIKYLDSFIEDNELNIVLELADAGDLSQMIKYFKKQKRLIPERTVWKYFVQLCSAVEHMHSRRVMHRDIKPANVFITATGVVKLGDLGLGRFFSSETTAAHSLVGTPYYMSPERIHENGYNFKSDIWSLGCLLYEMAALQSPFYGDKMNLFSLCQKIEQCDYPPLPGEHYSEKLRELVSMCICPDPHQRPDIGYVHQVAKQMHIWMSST
For assay [17] the target is unchanged. The settings on record: at 1 µM.
The target in assay [18] is Serine/threonine-protein kinase Nek7 (Homo sapiens) (UniProt Q8TDX7). The note with it: at 0.1 µM.
Serine/threonine-protein kinase Nek7 (Homo sapiens), sequence (Q8TDX7 whole entry, looked up): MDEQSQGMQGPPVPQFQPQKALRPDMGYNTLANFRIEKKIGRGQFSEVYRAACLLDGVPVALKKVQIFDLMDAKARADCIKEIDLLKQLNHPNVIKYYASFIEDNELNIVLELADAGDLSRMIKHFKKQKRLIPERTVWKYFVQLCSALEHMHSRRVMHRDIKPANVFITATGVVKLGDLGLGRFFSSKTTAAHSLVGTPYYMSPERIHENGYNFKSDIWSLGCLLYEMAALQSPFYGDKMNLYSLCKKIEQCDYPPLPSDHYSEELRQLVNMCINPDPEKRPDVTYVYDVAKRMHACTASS
Assay [19] has the same target. The settings on record: at 1 µM.
Assay [20] concerns the target T7, Serine/threonine-protein kinase Nek9 (Homo sapiens) (UniProt Q8TD19).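 Further: reported value is the mean percent inhibition of NEK9.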
T7 sequence (whole entry): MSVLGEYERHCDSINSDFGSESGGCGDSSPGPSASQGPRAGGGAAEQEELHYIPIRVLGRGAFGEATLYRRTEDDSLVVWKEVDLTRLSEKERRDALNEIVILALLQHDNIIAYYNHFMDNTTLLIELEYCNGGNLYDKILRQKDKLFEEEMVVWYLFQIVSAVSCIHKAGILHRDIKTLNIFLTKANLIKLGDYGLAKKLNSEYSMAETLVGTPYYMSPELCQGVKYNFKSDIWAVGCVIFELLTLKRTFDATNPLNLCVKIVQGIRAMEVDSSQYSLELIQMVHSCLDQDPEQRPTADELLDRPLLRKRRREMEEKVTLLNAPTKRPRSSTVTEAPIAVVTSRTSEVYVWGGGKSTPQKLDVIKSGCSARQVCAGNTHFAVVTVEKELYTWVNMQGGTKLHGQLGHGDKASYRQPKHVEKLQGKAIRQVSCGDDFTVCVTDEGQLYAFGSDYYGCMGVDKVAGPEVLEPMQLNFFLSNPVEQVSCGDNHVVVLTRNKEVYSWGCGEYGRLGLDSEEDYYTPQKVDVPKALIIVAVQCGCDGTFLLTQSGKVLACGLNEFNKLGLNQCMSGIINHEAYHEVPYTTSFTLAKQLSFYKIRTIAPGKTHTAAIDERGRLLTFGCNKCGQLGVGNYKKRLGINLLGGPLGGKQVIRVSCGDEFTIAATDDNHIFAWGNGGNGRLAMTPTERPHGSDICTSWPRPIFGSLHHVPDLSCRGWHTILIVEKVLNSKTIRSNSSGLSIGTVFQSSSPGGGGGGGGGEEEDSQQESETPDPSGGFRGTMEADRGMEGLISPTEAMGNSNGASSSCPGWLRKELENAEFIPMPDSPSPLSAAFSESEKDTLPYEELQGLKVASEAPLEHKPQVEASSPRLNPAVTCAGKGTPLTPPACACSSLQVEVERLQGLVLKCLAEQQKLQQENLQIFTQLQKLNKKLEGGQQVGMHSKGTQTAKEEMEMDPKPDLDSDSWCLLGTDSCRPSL
The note with it: at 0.1 µM.

Casein kinase II subunit alpha (Homo sapiens), sequence (P68400 whole entry, looked up): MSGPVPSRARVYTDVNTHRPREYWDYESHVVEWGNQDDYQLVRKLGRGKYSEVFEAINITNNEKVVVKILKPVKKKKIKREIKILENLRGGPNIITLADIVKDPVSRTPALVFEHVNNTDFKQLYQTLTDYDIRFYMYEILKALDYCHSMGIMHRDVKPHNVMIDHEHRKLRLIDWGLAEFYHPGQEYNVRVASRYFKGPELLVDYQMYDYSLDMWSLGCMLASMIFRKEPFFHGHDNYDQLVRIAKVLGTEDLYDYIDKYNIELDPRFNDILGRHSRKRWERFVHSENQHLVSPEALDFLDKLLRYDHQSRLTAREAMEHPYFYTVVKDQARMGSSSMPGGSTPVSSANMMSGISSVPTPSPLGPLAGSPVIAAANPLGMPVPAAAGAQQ
Sphingosine kinase 1 (Homo sapiens), sequence (Q9NYA1 whole entry): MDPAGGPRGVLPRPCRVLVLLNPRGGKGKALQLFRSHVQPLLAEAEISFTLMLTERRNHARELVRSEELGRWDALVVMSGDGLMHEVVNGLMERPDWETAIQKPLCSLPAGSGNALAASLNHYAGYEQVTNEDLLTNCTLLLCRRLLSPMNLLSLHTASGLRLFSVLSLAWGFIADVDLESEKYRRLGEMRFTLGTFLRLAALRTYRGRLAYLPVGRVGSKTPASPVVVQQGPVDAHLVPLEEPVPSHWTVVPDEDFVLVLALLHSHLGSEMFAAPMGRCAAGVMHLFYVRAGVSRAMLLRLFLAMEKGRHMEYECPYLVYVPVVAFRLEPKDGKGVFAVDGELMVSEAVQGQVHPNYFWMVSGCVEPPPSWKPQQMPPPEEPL

Consider `COC(=O)Nc1nc2ccc(Sc3ccc(NC(=O)Nc4cc(C(F)(F)F)ccc4F)cc3)cc2[nH]1`, for which the inhibition is 4.23% in assay [1]; -0.54% in assay [2]; -0.1% in assay [3]; 2.02% in assay [4]; 6.92% in assay [5]; 2.75% in assay [6]. Besides, the inhibition in assay [7] was -2%; in assay [8], -0.76%; in assay [9], -1.08%; in assay [10], -0.58%; in [11] it was -1.36%; in [12], -0.58%. In addition, the inhibition was 1.18% in assay [13]; 0.6% in assay [14]; -0.82% in [15]; 0.73% in assay [16]; -0.98% in assay [17]; -0.35% in [18]. The inhibition in assay [19] is -3.05%; in assay [20], -1.77%.
